Data on 14 compounds can be found in PubChem BioAssay (NCI).

Each structure is given as a SMILES string. Compounds without any hit were thinned out: in the full panel of roughly 83,000, 20% have a hit.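 Step 1: grow cells in 96-well plates. Step 2: add test compound at a single concentration. Step 3: incubate 48 h. Step 4: record percent growth.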 Unmarked numbers belong to inactive results. The source made the active and inactive calls. Rule for the calls: active = growth percent below 10; inactive = the rest.

Experiment in all cases: NCI-60 one-dose screen, 48 h (100 = growth as untreated, 0 = no growth, -100 = all killed)
Settings in all cases: 10 µM unless noted

The test system of assay [1] is SK-MEL-2 melanoma.
Assay [2] concerns EKVX NSCLC.
For assay [3], the system named is SN12C renal.
Assay [4] concerns UO-31 renal.
Assay [5] concerns TK-10 renal.
The test system of assay [6] is ACHN renal.
Assay [7] has as its system CAKI-1 renal.
Assay [8] deals with A498 renal.
The subject of assay [9] is CCRF-CEM leukemia.
The test system of assay [10] is MOLT-4 leukemia.

As to `O=C(COc1ccc(/C=C2\CSc3ccccc3C2=O)cc1)c1ccc(Cl)cc1`, the growth is 95.1% in assay [1]; 122% in [2]; 103% in assay [3]; 89.8% in assay [4]; 113% in [5]; 99% in [6]. For the same compound, the growth in assay [7] was 96.5%; in assay [8], 105%; in assay [9] it was 93.9%; in [10] it was 82.1%.
Take `Nc1nc(N)c(C=Nc2ccc(Br)cc2)c(Nc2ccc(Br)cc2)n1`: the growth is 108% in [1]; 86.4% in assay [2]; 99.2% in assay [3]; 75.2% in assay [4]; 127% in assay [5]; 73.3% in assay [6]. Further, the growth in assay [7] is 69.2%; in assay [8] it was 83.1%; in [9], 81.1%; in assay [10], 64.7%.
Regarding `COc1cc(/C=C/c2cc(/C=C/c3ccc(O)c(OC)c3)n(-c3ccccc3)n2)ccc1O`, the growth in assay [1] is -48.1% (active); in assay [2], -38.8% (active); in assay [3] it was -3.11% (active); in [4], -44.6% (active); in assay [5] it was 6.18% (active); in assay [6], 2.77% (active). For the same compound, the growth in [7] was -60.4% (active); in assay [8], -25.2% (active); in assay [9] it was -5.12% (active); in assay [10] it was -39.9% (active).
`CC1CCCCN1S(=O)(=O)c1ccc(CN=C=S)cc1` (stereo not given): the growth in assay [1] was 94.5%; in assay [2], 99.2%; in assay [3], 66.1%; in [4], 54%; in [5], 64.4%; in [6] it was 4.78% (active). Moreover, the growth in assay [7] is 51.2%; in assay [8] it was 79%; in [9] it was 39.2%; in assay [10], 31.1%.
In the case of `COc1ccc2c(c1)c(=O)oc1c(C)c(OCC(C)=O)ccc12`, the growth in assay [1] was 115%; in [2] it was 4.14% (active); in assay [3], 94%; in [4] it was 98.3%; in assay [5] it was 82.7%; in [6], 97.2%. For the same compound, the growth in [7] was 92.1%; in [8] it was 90%; in [9], 99.7%; in [10], 92.9%.
As for `Cc1nc2nc(C(F)(F)F)[nH]c2nc1C`, the growth is 115% in assay [1]; 89.5% in assay [2]; 95.4% in assay [3]; 101% in assay [4]; 104% in [5]; 110% in assay [6]. Besides, the growth in assay [7] is 98.3%; in assay [8], 98.7%; in [9], 93.3%; in [10] it was 113%.
Regarding `CCCCCCCCCCCCCCCC[N+]1(C)CCOCC1`, the growth was 57.7% in assay [1]; 64.1% in assay [2]; 15.4% in assay [3]; 59.6% in assay [4]; -36.8% (active) in assay [5]; 62.8% in [6]. Moreover, the growth in assay [7] was 76.3%; in assay [8], 48.8%; in [9], -42.1% (active); in assay [10] it was -57.8% (active).
Turning to `COc1ccc(-c2csc3c2-n2cccc2C3=O)cc1O`, the growth in assay [1] is 26.9%; in [2] it was 56%; in [3], 29.6%; in assay [4], 31.5%; in assay [5] it was 51.3%; in assay [6] it was 31.7%. The growth in [7] is 43.1%; in assay [8], 38.5%; in assay [9], 0.363% (active); in [10], -10.8% (active).
With `Cc1nc(NC(=O)COc2cccc(/C=C3\COc4ccccc4C3=O)c2)sc1C`, the growth in assay [1] was -77% (active); in [2], -23.3% (active); in assay [3], -46.1% (active); in [4], -80.1% (active); in assay [5], -74.1% (active); in assay [6], -96.9% (active). Also, the growth in assay [7] is -94.3% (active); in assay [8], 87.2%; in [9], -74.7% (active); in [10] it was -36.8% (active).
For `COc1cccc(C2C3=C(COC3=O)N(CCO)c3cc4c(cc32)CCC4)c1` (stereo not given), the growth is 36.8% in assay [1]; 27.9% in assay [2]; 19.5% in [3]; 42.3% in [4]; 53.8% in assay [5]; 35.5% in [6]. The growth in assay [7] was 4.92% (active); in [8], -19.8% (active); in assay [9], 20.9%; in assay [10], 24.3%.
In the case of `O=C1OCC2=C1C(c1ccc3c(c1)OCO3)CC(=O)N2c1cccc(Cl)c1` (stereo not given), the growth in assay [1] was 103%; in assay [2] it was 96.3%; in assay [3] it was 95.9%; in assay [4], 85.1%; in assay [5], 99.6%; in assay [6], 103%. Further, the growth in assay [7] was 90.2%; in assay [8] it was 84.6%; in [9], 90.9%; in [10], 95.2%.
Regarding `O=C1/C(=C/c2ccc(Oc3ccccc3)cc2)N=C(c2ccccc2)N1CCc1cccs1`, the growth in [1] is 75.5%; in [2], 95.7%; in assay [3], 91.3%; in [4], 67.6%; in [5] it was 80.6%; in [6] it was 96.1%. The growth was 67.9% in [7], 59.7% in [8], 79.1% in assay [9] and 62.8% in assay [10].
On to `O=C1CN2CCC1C/C2=C\c1ccnc2c(Cl)cccc12` (stereo not given), for which the growth in assay [1] is 85.8%; in assay [2] it was 95.7%; in assay [3], 94.3%; in [4], 75.5%; in assay [5], 127%; in assay [6], 91.2%. Besides, the growth in [7] is 93.9%; in assay [8] it was 159%; in [9] it was 96.8%; in assay [10], 97.1%.
As for `CC1(C)CC(=O)C2=C(C1)Nc1cc3c(cc1C2c1ccc(F)cc1)OCO3` (stereo not given), the growth is 91.3% in [1]; 92.3% in [2]; 106% in assay [3]; 74% in assay [4]; 99.4% in assay [5]; 98.6% in assay [6]. The growth in assay [7] is 96.4%; in assay [8] it was 82%; in [9], 86.4%; in assay [10], 83.1%.
